Legend:
Assay in all cases: DAPPL (digital affinity profiling via proximity ligation, sequencing); 10 mM Tris-HCl pH 7.5, 50 mM NaCl, 1 mM DTT, 4% glycerol, room temperature, 30 min; GST-TFs on glutathione beads, 16-mer random dsDNA library, 0.1% formaldehyde crosslink after washing; high values mean tight binding
Conditions in all cases: protein: recombinant; tags: N-terminal GST; dsDNA, one strand shown
FLI1 = molecular target: T1, FLI1 (Homo sapiens, UniProt Q01543 1-452)
T1 sequence: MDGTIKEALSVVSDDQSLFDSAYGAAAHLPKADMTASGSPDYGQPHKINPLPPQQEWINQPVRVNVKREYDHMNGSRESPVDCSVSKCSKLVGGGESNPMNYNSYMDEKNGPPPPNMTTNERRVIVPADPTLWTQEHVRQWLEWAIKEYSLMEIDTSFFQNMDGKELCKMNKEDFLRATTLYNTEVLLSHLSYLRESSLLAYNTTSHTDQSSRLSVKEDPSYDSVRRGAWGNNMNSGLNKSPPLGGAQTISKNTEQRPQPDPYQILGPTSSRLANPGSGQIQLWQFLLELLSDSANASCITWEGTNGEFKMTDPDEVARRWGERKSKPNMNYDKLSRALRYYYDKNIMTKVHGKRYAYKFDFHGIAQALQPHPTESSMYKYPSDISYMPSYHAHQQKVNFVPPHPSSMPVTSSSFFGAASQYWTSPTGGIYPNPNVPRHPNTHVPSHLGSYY
How it was run: (§1)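 A tag-only sample was pooled with DNA-barcoded human transcription factors that had been expressed in yeast as GST fusions and captured on glutathione beads. The pools were incubated for 30 min at room temperature with 200 nmole of a random double-stranded 16-mer DNA library in Tris/NaCl/DTT/glycerol buffer, then washed, crosslinked with 0.1% formaldehyde, proximity-ligated (BsaI/T4 ligase, 1 h, 37 °C), PCR-amplified and sequenced on an Illumina NextSeq500. Binding signal is each hexamer's read frequency for a factor divided by its frequency for the tag-only sample.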

ELK1 = molecular target: T2, ELK1 (Homo sapiens, UniProt P19419 1-428)
T2 sequence: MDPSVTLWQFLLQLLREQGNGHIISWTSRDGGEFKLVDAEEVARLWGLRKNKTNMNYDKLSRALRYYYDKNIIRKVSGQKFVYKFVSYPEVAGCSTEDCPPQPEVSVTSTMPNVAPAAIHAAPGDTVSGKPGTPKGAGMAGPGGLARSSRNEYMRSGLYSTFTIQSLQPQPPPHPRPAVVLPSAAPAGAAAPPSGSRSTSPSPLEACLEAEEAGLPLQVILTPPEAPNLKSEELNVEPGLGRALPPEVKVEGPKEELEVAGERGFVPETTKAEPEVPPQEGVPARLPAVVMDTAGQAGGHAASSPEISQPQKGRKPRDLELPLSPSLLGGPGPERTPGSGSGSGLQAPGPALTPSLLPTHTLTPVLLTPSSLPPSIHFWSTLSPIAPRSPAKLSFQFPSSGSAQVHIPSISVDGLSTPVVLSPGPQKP
How it was run: as §1

GABPA = molecular target: T3, GABPA (Homo sapiens, UniProt Q06546 1-454)
T3 sequence: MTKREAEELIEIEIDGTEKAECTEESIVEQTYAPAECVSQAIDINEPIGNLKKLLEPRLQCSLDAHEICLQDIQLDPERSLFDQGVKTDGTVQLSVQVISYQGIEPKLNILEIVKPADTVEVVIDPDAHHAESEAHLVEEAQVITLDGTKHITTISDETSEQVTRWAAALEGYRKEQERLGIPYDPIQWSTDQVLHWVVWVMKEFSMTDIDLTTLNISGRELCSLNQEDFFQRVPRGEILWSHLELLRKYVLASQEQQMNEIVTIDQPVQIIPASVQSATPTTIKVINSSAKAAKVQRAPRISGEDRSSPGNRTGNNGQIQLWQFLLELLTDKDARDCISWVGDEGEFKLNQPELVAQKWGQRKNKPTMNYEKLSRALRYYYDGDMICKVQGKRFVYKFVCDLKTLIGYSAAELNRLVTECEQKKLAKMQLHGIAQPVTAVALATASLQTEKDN
How it was run: as §1

ERG = molecular target: T4, ERG (Homo sapiens, UniProt P11308 1-479)
T4 sequence: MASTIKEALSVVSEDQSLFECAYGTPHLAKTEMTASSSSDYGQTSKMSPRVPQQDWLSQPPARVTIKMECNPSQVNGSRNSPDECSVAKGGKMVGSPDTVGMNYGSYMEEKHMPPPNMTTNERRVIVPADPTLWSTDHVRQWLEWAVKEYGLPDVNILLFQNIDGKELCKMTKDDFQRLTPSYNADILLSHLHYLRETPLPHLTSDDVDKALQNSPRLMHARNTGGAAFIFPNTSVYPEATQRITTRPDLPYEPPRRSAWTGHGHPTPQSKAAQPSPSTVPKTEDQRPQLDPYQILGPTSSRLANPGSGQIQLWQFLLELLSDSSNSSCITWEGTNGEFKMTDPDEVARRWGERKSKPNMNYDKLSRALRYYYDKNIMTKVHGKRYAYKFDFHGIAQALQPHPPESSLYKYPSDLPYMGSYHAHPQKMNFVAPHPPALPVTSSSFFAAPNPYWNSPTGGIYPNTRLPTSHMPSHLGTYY
How it was run: as §1

ELF1 = ELF1 (Homo sapiens, UniProt P32519 1-619)
How it was run: as §1

EHF = molecular target: T5, EHF (Homo sapiens, UniProt Q9NZC4 1-300)
T5 sequence: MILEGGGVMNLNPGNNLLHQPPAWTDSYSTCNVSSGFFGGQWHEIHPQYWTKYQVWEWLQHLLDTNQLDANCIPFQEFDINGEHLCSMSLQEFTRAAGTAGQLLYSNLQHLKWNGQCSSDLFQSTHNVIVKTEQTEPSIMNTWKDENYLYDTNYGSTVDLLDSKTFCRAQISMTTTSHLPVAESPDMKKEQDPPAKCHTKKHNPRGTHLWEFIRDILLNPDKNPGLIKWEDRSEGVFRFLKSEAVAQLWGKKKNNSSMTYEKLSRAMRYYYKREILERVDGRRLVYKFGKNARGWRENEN
How it was run: as §1

SPI1 = SPI1 (Homo sapiens, UniProt P17947 1-270)
How it was run: as §1

SPIB = SPIB (Homo sapiens, UniProt Q01892 1-262)
How it was run: as §1

ELK3 = molecular target: T6, ELK3 (Homo sapiens, UniProt P41970 1-407)
T6 sequence: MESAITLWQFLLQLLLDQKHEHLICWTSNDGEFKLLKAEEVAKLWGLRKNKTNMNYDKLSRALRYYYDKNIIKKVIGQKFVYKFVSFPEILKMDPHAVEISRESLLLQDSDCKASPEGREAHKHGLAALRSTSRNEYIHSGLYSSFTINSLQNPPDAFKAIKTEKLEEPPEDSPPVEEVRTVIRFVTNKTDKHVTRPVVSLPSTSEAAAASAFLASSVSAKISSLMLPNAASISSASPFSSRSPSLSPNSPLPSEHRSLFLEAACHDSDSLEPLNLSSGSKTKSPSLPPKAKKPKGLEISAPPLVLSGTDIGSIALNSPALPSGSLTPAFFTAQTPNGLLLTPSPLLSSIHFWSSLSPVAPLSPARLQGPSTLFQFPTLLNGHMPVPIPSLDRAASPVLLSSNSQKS
How it was run: as §1

SPIB, sequence (Q01892 whole entry): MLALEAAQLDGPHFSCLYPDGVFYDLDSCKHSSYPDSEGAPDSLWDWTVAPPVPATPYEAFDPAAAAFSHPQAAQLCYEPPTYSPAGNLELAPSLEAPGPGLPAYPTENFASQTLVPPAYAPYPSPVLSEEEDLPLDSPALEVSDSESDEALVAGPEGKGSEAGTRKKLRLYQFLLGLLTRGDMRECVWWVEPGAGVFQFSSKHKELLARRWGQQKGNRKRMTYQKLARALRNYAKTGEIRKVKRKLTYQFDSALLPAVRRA
ELF1, sequence (P32519 whole entry): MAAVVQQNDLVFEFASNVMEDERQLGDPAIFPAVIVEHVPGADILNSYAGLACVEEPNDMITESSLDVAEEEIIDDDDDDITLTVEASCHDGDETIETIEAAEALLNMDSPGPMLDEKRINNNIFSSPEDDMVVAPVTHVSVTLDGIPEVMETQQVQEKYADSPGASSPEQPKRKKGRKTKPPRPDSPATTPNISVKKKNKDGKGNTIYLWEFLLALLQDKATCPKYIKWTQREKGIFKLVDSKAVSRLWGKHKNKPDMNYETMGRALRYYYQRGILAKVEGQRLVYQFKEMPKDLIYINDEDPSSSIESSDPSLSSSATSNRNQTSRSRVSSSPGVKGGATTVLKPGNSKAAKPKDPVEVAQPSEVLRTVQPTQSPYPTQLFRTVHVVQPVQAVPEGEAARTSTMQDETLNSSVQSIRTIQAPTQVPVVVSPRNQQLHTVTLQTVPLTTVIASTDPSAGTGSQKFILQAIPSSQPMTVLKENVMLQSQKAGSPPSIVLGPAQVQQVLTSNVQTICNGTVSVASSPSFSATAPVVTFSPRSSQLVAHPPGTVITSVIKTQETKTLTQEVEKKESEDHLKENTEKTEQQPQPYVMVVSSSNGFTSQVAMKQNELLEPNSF

Sequence	binding signal (FLI1)	binding signal (ELK1)	binding signal (GABPA)	binding signal (ERG)	binding signal (ELF1)	binding signal (EHF)	binding signal (SPI1)	binding signal (SPIB)	binding signal (ELK3)
CGCTCT	1.39 fold enrichment (6-mer frequency, TF over GST control)	1.25 fold enrichment (6-mer frequency, TF over GST control)	1.34 fold enrichment (6-mer frequency, TF over GST control)	1.21 fold enrichment (6-mer frequency, TF over GST control)	1.3 fold enrichment (6-mer frequency, TF over GST control)	1.21 fold enrichment (6-mer frequency, TF over GST control)	1.21 fold enrichment (6-mer frequency, TF over GST control)	1.16 fold enrichment (6-mer frequency, TF over GST control)	1.18 fold enrichment (6-mer frequency, TF over GST control)
ACCCCC	1.17 fold enrichment (6-mer frequency, TF over GST control)	1.16 fold enrichment (6-mer frequency, TF over GST control)	1.21 fold enrichment (6-mer frequency, TF over GST control)	1.16 fold enrichment (6-mer frequency, TF over GST control)	1.09 fold enrichment (6-mer frequency, TF over GST control)	1.12 fold enrichment (6-mer frequency, TF over GST control)	1.14 fold enrichment (6-mer frequency, TF over GST control)	1.21 fold enrichment (6-mer frequency, TF over GST control)	1.18 fold enrichment (6-mer frequency, TF over GST control)
CGTAAC	1.19 fold enrichment (6-mer frequency, TF over GST control)	1.12 fold enrichment (6-mer frequency, TF over GST control)	1.17 fold enrichment (6-mer frequency, TF over GST control)	1.07 fold enrichment (6-mer frequency, TF over GST control)	1.11 fold enrichment (6-mer frequency, TF over GST control)	1.16 fold enrichment (6-mer frequency, TF over GST control)	1.08 fold enrichment (6-mer frequency, TF over GST control)	1.16 fold enrichment (6-mer frequency, TF over GST control)	1.07 fold enrichment (6-mer frequency, TF over GST control)
TGATAT	1.13 fold enrichment (6-mer frequency, TF over GST control)	1.11 fold enrichment (6-mer frequency, TF over GST control)	1.15 fold enrichment (6-mer frequency, TF over GST control)	1.12 fold enrichment (6-mer frequency, TF over GST control)	1.11 fold enrichment (6-mer frequency, TF over GST control)	1.08 fold enrichment (6-mer frequency, TF over GST control)	1.08 fold enrichment (6-mer frequency, TF over GST control)	1.05 fold enrichment (6-mer frequency, TF over GST control)	1 fold enrichment (6-mer frequency, TF over GST control)
CAATGC	1.21 fold enrichment (6-mer frequency, TF over GST control)	1.23 fold enrichment (6-mer frequency, TF over GST control)	1.21 fold enrichment (6-mer frequency, TF over GST control)	1.12 fold enrichment (6-mer frequency, TF over GST control)	1.21 fold enrichment (6-mer frequency, TF over GST control)	1.17 fold enrichment (6-mer frequency, TF over GST control)	1.12 fold enrichment (6-mer frequency, TF over GST control)	1.32 fold enrichment (6-mer frequency, TF over GST control)	1.21 fold enrichment (6-mer frequency, TF over GST control)
TAGTCC	1.09 fold enrichment (6-mer frequency, TF over GST control)	1.05 fold enrichment (6-mer frequency, TF over GST control)	1.12 fold enrichment (6-mer frequency, TF over GST control)	1.08 fold enrichment (6-mer frequency, TF over GST control)	1.15 fold enrichment (6-mer frequency, TF over GST control)	1.05 fold enrichment (6-mer frequency, TF over GST control)	1.07 fold enrichment (6-mer frequency, TF over GST control)	1.06 fold enrichment (6-mer frequency, TF over GST control)	1.07 fold enrichment (6-mer frequency, TF over GST control)
GTTAAT	1.14 fold enrichment (6-mer frequency, TF over GST control)	1.19 fold enrichment (6-mer frequency, TF over GST control)	1.06 fold enrichment (6-mer frequency, TF over GST control)	1.1 fold enrichment (6-mer frequency, TF over GST control)	1.03 fold enrichment (6-mer frequency, TF over GST control)	1.16 fold enrichment (6-mer frequency, TF over GST control)	1.1 fold enrichment (6-mer frequency, TF over GST control)	1.15 fold enrichment (6-mer frequency, TF over GST control)	1.12 fold enrichment (6-mer frequency, TF over GST control)
ATAAGC	1.02 fold enrichment (6-mer frequency, TF over GST control)	1.09 fold enrichment (6-mer frequency, TF over GST control)	1.11 fold enrichment (6-mer frequency, TF over GST control)	1.08 fold enrichment (6-mer frequency, TF over GST control)	1.1 fold enrichment (6-mer frequency, TF over GST control)	1.05 fold enrichment (6-mer frequency, TF over GST control)	1.01 fold enrichment (6-mer frequency, TF over GST control)	1.11 fold enrichment (6-mer frequency, TF over GST control)	1.05 fold enrichment (6-mer frequency, TF over GST control)
TACCGC	1.16 fold enrichment (6-mer frequency, TF over GST control)	1.07 fold enrichment (6-mer frequency, TF over GST control)	1.02 fold enrichment (6-mer frequency, TF over GST control)	1.08 fold enrichment (6-mer frequency, TF over GST control)	1.02 fold enrichment (6-mer frequency, TF over GST control)	1.11 fold enrichment (6-mer frequency, TF over GST control)	1.19 fold enrichment (6-mer frequency, TF over GST control)	1.09 fold enrichment (6-mer frequency, TF over GST control)	1.13 fold enrichment (6-mer frequency, TF over GST control)
ATCCCG	1.5 fold enrichment (6-mer frequency, TF over GST control)	1.36 fold enrichment (6-mer frequency, TF over GST control)	1.47 fold enrichment (6-mer frequency, TF over GST control)	1.44 fold enrichment (6-mer frequency, TF over GST control)	1.42 fold enrichment (6-mer frequency, TF over GST control)	1.39 fold enrichment (6-mer frequency, TF over GST control)	1.32 fold enrichment (6-mer frequency, TF over GST control)	1.39 fold enrichment (6-mer frequency, TF over GST control)	1.34 fold enrichment (6-mer frequency, TF over GST control)
GACATT	1.16 fold enrichment (6-mer frequency, TF over GST control)	1.17 fold enrichment (6-mer frequency, TF over GST control)	1.12 fold enrichment (6-mer frequency, TF over GST control)	1.15 fold enrichment (6-mer frequency, TF over GST control)	1.16 fold enrichment (6-mer frequency, TF over GST control)	1.11 fold enrichment (6-mer frequency, TF over GST control)	1.13 fold enrichment (6-mer frequency, TF over GST control)	1.16 fold enrichment (6-mer frequency, TF over GST control)	1.02 fold enrichment (6-mer frequency, TF over GST control)
CGTTAC	1.17 fold enrichment (6-mer frequency, TF over GST control)	1.09 fold enrichment (6-mer frequency, TF over GST control)	1.08 fold enrichment (6-mer frequency, TF over GST control)	1.11 fold enrichment (6-mer frequency, TF over GST control)	1.12 fold enrichment (6-mer frequency, TF over GST control)	1.14 fold enrichment (6-mer frequency, TF over GST control)	1.27 fold enrichment (6-mer frequency, TF over GST control)	1.11 fold enrichment (6-mer frequency, TF over GST control)	1.21 fold enrichment (6-mer frequency, TF over GST control)
TCACCC	1.23 fold enrichment (6-mer frequency, TF over GST control)	1.23 fold enrichment (6-mer frequency, TF over GST control)	1.21 fold enrichment (6-mer frequency, TF over GST control)	1.13 fold enrichment (6-mer frequency, TF over GST control)	1.2 fold enrichment (6-mer frequency, TF over GST control)	1.06 fold enrichment (6-mer frequency, TF over GST control)	1.12 fold enrichment (6-mer frequency, TF over GST control)	1.2 fold enrichment (6-mer frequency, TF over GST control)	1.15 fold enrichment (6-mer frequency, TF over GST control)
